We go through 15 compounds from PubChem BioAssay AID2113 (National Center for Advancing Translational Sciences (NCATS), 2009).

Results filed as inconclusive are left out. Unmarked numbers belong to inactive results. Calls of active or inactive are those of the source. Calls follow the shape of the dose curve; as a rule, active = well fitted curve in either direction with a large enough effect; inconclusive = small, poorly fitted or top-dose-only effect; inactive = no such curve, though single readings can be large or run the other way.

In this assay the target is Lysosomal alpha-glucosidase (Homo sapiens) (UniProt P10253). The assay is described as follows: Confirmation of Inhibitors and Activators of Human alpha-Glucosidase From Spleen Homogenate. Also: 0% is about no effect. The following applies: alpha-glucosidase enzyme activity; series mostly up to 60.5 µM; activity change, both directions: at the top concentration. The text has this: NIH Chemical Genomics Center [NCGC]
NIH Molecular Libraries Probe Production centers Network [MLPCN]
Assay Submitter (PI): Wei Zheng
Alpha-glucosidase is responsible for hydrolysis of terminal, non-reducing 1,4-linked alpha-D-glucose residues with release of alpha-D-glucose. It is a lysosomal hydrolase that is required for the degradation of a small percentage (1-3%) of cellular glycogen in human. Deficiency of this enzyme results in glycogen-storage disease type II (GSDII), also referred to as Pompe disease, an autosomal recessive disorder. Structurally normal glycogen is accumulated in lysosomes and cytoplasm in affected patients, primarily in muscle tissues. Excessive glycogen storage within lysosomes may interrupt normal functioning of other organelles and leads to cellular injury. In turn, this leads to enlargement and dysfunction of the entire organ involved (eg, cardiomyopathy and muscle weakness).
It has reported that the improper folding and trafficking of alpha-glucosidase resultinged from the genetic mutations may account for a significant number of Pomrope patients. […] We optimized this alpha-glucosidase assay in 1536-well plate format for identifying the novel small molecule inhibitors with the structures other than the sugar analogs in order to develop the new pharmacological chaperones. In particular, this assay is directed towards discovering compounds active in a more natural setting, tissue homogenate, that may have been missed by screens of the purified enzyme under more stringent conditions. This assay attempted to confirm hits from the primary screening.
NCGC Assay Protocol Summary:
This is a fluorogenic enzyme assay with 4-methylumbelliferyl-alpha-D-glucopyranoside as the substrate and human spleen homogenate containing alpha-glucosidase as the enzyme preparation. Upon hydrolysis of this fluorogenic substrate, the resulting product, 4-methylumbelliferone (which excites at 365 nm and emits at 440 nm) can be detected by a fluorescence plate reader. Data were normalized to the controls for basal activity (without enzyme) and 100% activity (with enzyme). The AC50 values were determined from concentration-response data modeled with the standard Hill equation.
Assay buffer: 50 mM citric acid (titrated with potassium phosphate to pH 5.0), 0.01% Tween-20 (pH 5.0 is an optimal condition for this enzyme assay)
1536-well assay protocol for the alpha-glucosidase from human spleen homogenate:
(1) Add 2 ul/well spleen homogenate (1 ug)
(2) Add 23 nL compounds in DMSO solution. The final titration was 0.5 nM to 58 uM.
(3) Add 2 ul of substrate (1 mM final)
(4) Incubate at 37 C for 40 min
(5) Add 2 ul stop solution (1M NaOH and 1M Glycine mixture, pH 10)
(6) Detect the assay plate in a ViewLux plate reader (PerkinElmer) with Ex=365 nm and Em=440nm.
Keywords: Alpha-glucosidase, Pompe Disease, pharmacological chaperone, chaperone therapy, high throughput screening, alpha-glucosidase inhibitor, MLSMR, MLSCN, NIH Roadmap, qHTS and NCGC
As for `CCCCC/C=C\C/C=C\C/C=C\C/C=C\CCCC(=O)NCCCC(=O)O`, the “activity change, both directions” value was -9.01%.

With `CC(=O)Nc1ccc(OC(=O)c2ccccc2N)cc1`, the “activity change, both directions” value is 6.2% [at 31.5 µM]. On the same count and under the same terms, next, `Cc1cc(C(=O)CS(=O)(=O)c2ccc(F)cc2)cc(C)c1OC(=O)N(C)C`: 1.6% [at 31.5 µM]. In the case of `O[C@H]1[C@H](O)[C@@H](O)CN2CC[C@H](O)[C@H]12`, the compound was called inactive. With `Cc1cc(/C=C2\C(=O)NC(=O)N(c3ccc(F)cc3)C2=O)c(C)n1-c1ccc(C(=O)O)cc1`, the “activity change, both directions” value was -12.7%.

Turning to `Cc1cc(/C=C2/C(=O)NC(=O)N(Cc3ccco3)C2=O)c(C)n1-c1ccc(C(=O)O)cc1`, the “activity change, both directions” value was -16.4%. Consider `CC(=O)[O][Hg][c]1ccccc1`, for which the “activity change, both directions” value is 5.66% [at 286 µM].

With `CCOc1ccc2cc(C#N)c(=O)oc2c1`, the “activity change, both directions” value is 2.73%.

On to `OC[C@@H]1[C@@H](O)[C@H](O)[C@H]2[C@@H](O)CCN21`, for which the “activity change, both directions” value was -42.7%. Take `COc1ccc(Cc2nccc3cc(OC)c(OC)cc23)cc1OC`: the “activity change, both directions” value is -1.95%. Consider `O=C(O)c1ccccc1-c1c2cc(Br)c(=O)cc-2oc2[c]([Hg])c(O)c(Br)cc12`, for which the “activity change, both directions” value is -2.07% [at 286 µM]. Still for that read-out and setting: under `C/C(O)=C(/C#N)C(=O)Nc1cc(Br)ccc1Br` stands -58.7%; under `O[C@@H]1[C@H](O)[C@H]2[C@@H](O)CCN2C[C@@H]1O`, -100% [at 286 µM].

As for `CC(C)(C)c1cc(C=C(C#N)C#N)cc(C(C)(C)C)c1O`, the “activity change, both directions” value is 2.31%.

In the case of `C/C=C(/C)C(=O)O[C@H]1C(C)=C2C([C@@H]1OC(=O)CCCCCCC)[C@@](C)(OC(C)=O)C[C@@H](OC(=O)CCC)[C@@]1(O)[C@H]2OC(=O)[C@@]1(C)O` (stereo not given in full), the “activity change, both directions” value was -6.96%.
